# High-throughput results as filed in PubChem BioAssay.
# GPR151 activ = activators of human GPR151, primary screen, cell-based, PathHunter beta-arrestin, luminescence; G-protein coupled receptor 151 (Homo sapiens), Q8TDV0; PathHunter beta-arrestin GPR151 cells; activation, % at 11.2 µM; 650,000 compounds, 1% hits; AID 1508602, 2020; in the data active = activation above about 4.9%;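 also: 0% = median of compound wells and 100% = cells with positive control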
# Target sequence (Q8TDV0 whole entry, looked up): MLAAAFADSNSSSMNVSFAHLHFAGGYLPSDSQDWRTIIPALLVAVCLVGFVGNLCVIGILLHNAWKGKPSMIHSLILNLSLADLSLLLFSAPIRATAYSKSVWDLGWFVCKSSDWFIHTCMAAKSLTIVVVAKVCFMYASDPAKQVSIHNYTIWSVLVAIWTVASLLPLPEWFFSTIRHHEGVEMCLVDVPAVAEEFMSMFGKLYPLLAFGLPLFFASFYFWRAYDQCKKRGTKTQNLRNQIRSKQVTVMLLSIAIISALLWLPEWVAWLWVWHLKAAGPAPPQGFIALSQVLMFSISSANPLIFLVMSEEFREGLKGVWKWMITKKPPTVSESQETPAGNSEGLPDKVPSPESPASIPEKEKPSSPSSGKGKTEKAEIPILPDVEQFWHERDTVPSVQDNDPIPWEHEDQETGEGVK
# TEAD-YAP block = TEAD-YAP interaction inhibition, primary screen, TEAD-YAP interaction inhibitor project, luminescence, HEK-TIYL cells; TEAD-Gal4/YAP UAS-luciferase luminescence; 640,000 compounds, 1.4% hits; AID 1259422, 2018; inhibition, % at 9.12 µM; in the data active = inhibition above about 32%;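 also: 0% = median of test compound wells and 100% = reference inhibitor wells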
# MITF primary = MITF inhibitors, primary screen, biochemical, AlphaScreen, human; Microphthalmia-associated transcription factor (Homo sapiens), O75030; AlphaScreen MITF homodimerization, bead proximity signal; inhibition, % at 2.6 µM; 650,000 compounds, 0.91% hits; AID 1259374, 2018; in the data active = inhibition above about 50%;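 also: 0% = vehicle wells with protein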
# FBW7 activator = FBW7 E3 ligase activators, primary screen, biochemical, AlphaScreen, human; F-box/WD repeat-containing protein 7 (Homo sapiens), Q969H0; AlphaScreen FBW7–phospho-cyclin E peptide binding, activator screen; normalized activity (activation), % at 26.1 µM; 650,000 compounds, 0.13% hits; in the data active = normalized activity above about 1.9%;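 also: purified mutant Fbw7 with reduced substrate affinity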
# MITF confirm = MITF inhibitors, retest of hits, confirmation, biochemical, AlphaScreen, triplicate; shares compounds with MITF primary; AlphaScreen MITF homodimerization, biotin/His-MITF beads; inhibition, % at 2.6 µM; 4,700 compounds, 16% hits; AID 1259372, 2018;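 active = inhibition above a cutoff derived from the DMSO control wells, cut at about 28% in these data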;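 also: 0% = MITF dimer wells with DMSO only; inhibitors lower the bead chemiluminescence by keeping MITF from dimerizing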
# AS interf DR = AlphaScreen optical interference compounds, dose response, counter-screen, biochemical, HTS. AID 1259373, 2018. 480 compounds, 6% hits. IC50, µM. shares compounds with MITF primary. AlphaScreen optical interference counterscreen, cell-free; call rule not given here
# AS interf ctr = AlphaScreen optical interference compounds, counter-screen for MITF inhibitor project, biochemical, triplicate; shares compounds with MITF primary; LysRS AlphaScreen counterscreen, signal interference; inhibition, % at 2.6 µM; 4,700 compounds, 7.6% hits;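 active = inhibition above a cutoff derived from the DMSO control wells, cut at about 30% in these data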
# Starred values were filed as active, the others as inactive; . = no result given; ! = not confirmed by another sample. Only some compounds are listed: those with a hit (about 3.4% of all), similar ones and a draw of the others.
SMILES,GPR151 activ,TEAD-YAP block,MITF primary,FBW7 activator,MITF confirm,AS interf ctr,others
CC(=O)c1sc2nc(-c3cccs3)ccc2c1N,-0.9,-28.1,50.8*,0.2,10.3,11.5,
COc1cc(/C=N\NC(=O)CN2CCN(C)CC2)cc(OC)c1,0.5,6.7,55.9*,0.1,-0.1,-2.9,
CCOC(=O)c1c(NC(=O)c2cc(-c3cc(C)ccc3C)nc3ccccc23)sc2c1CCCC2,-0.9,-5.2,-15.7,0.1,.,.,
CCOc1cc(CN2CCN(Cc3ccccc3F)CC2)ccc1OC,-1.0,-7.4,65.4*,0.1,-15.2,-1.9,
Cc1ccc(OCCOCCN2CCOCC2)c(Br)c1,-0.2,-16.2,75.4*,-0.2,7.0,3.0,
O=c1c(O)c(-c2ccc(O)cc2O)oc2cc(O)cc(O)c12,0.4,-0.4,67.3*!,-0.2,42.7*,-7.0,AS interf DR=>6.48
CC(C)n1cnc2c(Nc3ccccc3)nc(Nc3ccc(N4CCOCC4)cc3)nc21,1.1,-23.9,2.9,-0.1,.,.,
Cc1cc(C(N)=O)c(C)n1CCCn1ccnc1,-0.3,1.6,76.2*,-0.8,14.9,21.6,
CCOc1cccc(N2C(=O)CC(N3CCN(c4ccc(O)cc4)CC3)C2=O)c1 (stereo unspecified),4.2,3.7,-7.8,0.6,.,.,
O=[N+]([O-])c1ccccc1CN1CCN(CCO)CC1,0.6,3.4,77.3*,0.1,-3.2,2.2,
Cc1ccccc1CN1CCN(C2CCCC2)CC1,2.7,8.8,57.1*,0.1,-18.2,3.6,
O=[N+]([O-])c1cc(CN2CCCC2)c2cccnc2c1O,0.1,-2.3,99.5*,-0.9,106.1*,100.6*,
COc1ccc(CCNc2nc(-c3sc(C)nc3C)cs2)cc1OC,-1.4,-9.8,70.6*,-0.3,11.1,13.5,
CCCn1cc(NC(=O)C2CC(c3cccc4cc[nH]c34)=NO2)cn1 (stereo unspecified),-1.4,-3.3,-6.6,0.8,.,.,
CCCC(C)C(=O)Nc1ccccc1C (stereo unspecified),-0.4,2.3,51.0*,0.5,0.7,9.4,
COc1ccc2c(C)nc(N=C(NC(C)=O)NC(C)=O)nc2c1,0.7,9.9,13.8,0.1,.,.,
CCCS(=O)(=O)N1CCN(Cc2ccc(OC)c(Br)c2)CC1,1.1,5.9,10.8,0.0,.,.,
Nc1ccc2nc(SCC(=O)Nc3ccccc3)sc2c1,2.3,-38.0,3.8,0.1,.,.,
CCN1CCN(CC(=O)NCc2ccc(F)cc2)CC1,1.8,2.6,78.7*,-0.1,3.3,14.0,
CCOC(=O)c1c(NC(=O)CN2CCN(CC)CC2)sc(C)c1C,-1.0,4.9,86.3*,-0.5,6.2,2.5,
O=[N+]([O-])c1ccccc1S(=O)(=O)N1CCN(Cc2cccc(F)c2)CC1,0.0,-0.4,56.2*,-0.1,7.6,14.2,
COc1ccccc1N=c1scc(-c2ccc3c(c2)NC(=O)CO3)n1CC1CCCO1 (stereo unspecified),4.1,0.6,25.7,0.5,.,.,
CCN1C(=O)c2ccccc2S(=O)(=O)c2ccc(C(=O)N3CCc4ccccc4C3)cc21,2.4,-2.5,5.6,-0.1,.,.,
CCOC(=O)c1cc(NC(=O)OC(C)C)c(C)nc1C,4.0,6.4,-14.5,0.0,.,.,
O=C(COC(=O)COc1ccc(Cl)cc1)NCc1ccco1,0.7,0.1,52.4*,-0.3,56.3*,-5.6,AS interf DR=>7.21
SMILES,GPR151 activ,TEAD-YAP block,MITF primary,FBW7 activator,MITF confirm,AS interf ctr,others
O=C(c1ccco1)N1CCN(C2CCN(Cc3ccccc3)CC2)CC1,0.5,-4.9,59.9*,-0.3,-9.0,3.8,
COc1cc(/C=C(\C#N)c2nnc(NC(=O)c3ccccc3)s2)ccc1O,-1.1,-0.8,6.8,0.0,.,.,
CCN1CCN(CC(=O)Nc2nnc(C)s2)CC1,-0.2,3.9,74.2*,0.1,7.8,9.1,
C[C@@H]1CN(c2nncc(-c3cccc(C(F)(F)F)c3)n2)C[C@H](C)O1,-1.4,0.2,13.5,0.0,.,.,
CC(=O)Nc1ccc(Nc2nc(Nc3ccc(N4CCOCC4)cc3)ncc2C)cc1,1.9,12.2,11.1,0.0,.,.,
O=C(CCC1CCCN(C(=O)c2cnn(Cc3ccccc3)c2)C1)NCc1ccccc1F (stereo unspecified),1.5,-11.4,2.4,0.0,.,.,
CN(C)c1cccc(Nc2nc(C(=O)NC3CCN(Cc4ccccc4)CC3)cs2)c1,-0.7,-10.9,57.6*,-0.2,24.8,16.1,
CCC(Sc1nnc(-c2c[nH]c3ccccc23)n1CCOC)C(=O)OC (stereo unspecified),-0.5,-6.3,-1.9,-0.1,.,.,
COCCCNCCCOc1ccc(C(C)C)c(C)c1,-2.0,-4.6,59.1*,-0.2,1.7,17.7,
Cc1ccn2cc(-c3cccc(Cl)c3)nc2c1,-6.9,-28.6,18.0,0.2,.,.,
N#Cc1cc([N+](=O)[O-])ccc1NC(=O)COC(=O)/C=C/c1ccc2c(c1)OCO2,0.8,-7.6,-1.3,-0.2,.,.,
COc1ccc(C(NC(C)=O)c2cc([N+](=O)[O-])c3cccnc3c2O)cc1 (stereo unspecified),0.5,-7.7,47.9,-0.6,.,.,
Cc1nc(NCC(C)C)c2c3c(sc2n1)CCCC3,1.1,4.8,52.0*,0.0,12.2,17.0,
Cc1[nH]c(=O)[nH]c1C(=O)CCCCC(=O)O,1.0,8.3,120.8*,-0.4,113.3*,95.3*,
O=[N+]([O-])c1ccccc1S(=O)(=O)N1CCN(C2CCN(Cc3ccccc3)CC2)CC1,0.8,-5.1,73.8*,-0.2,5.8,15.1,
COCCCNCCCCOc1ccc(C(C)C)c(C)c1,-0.4,6.6,58.5*,-0.1,3.5,15.1,
CC(=O)Oc1cc(-c2coc3cc(OC(C)=O)c(OC(C)=O)c(OC(C)=O)c3c2=O)cc(OC(C)=O)c1OC(C)=O,-1.9,8.4,73.2*,-0.2,3.0,-5.8,
COC(CN(C)C(=O)c1c(C)nc2c(C)cccn12)OC,-0.5,3.0,-0.8,0.0,.,.,
CC(=O)Nc1sccc1-c1nc2ccccc2s1,2.5,8.3,-7.3,0.1,.,.,
CCOC(=O)c1c(Cl)nc(Cl)c(Cl)c1Nc1cccc(C)c1,0.9,24.8,-3.7,-0.1,.,.,
CCC(=O)N1CCc2cc(S(=O)(=O)N3CC(C)CC(C)C3)ccc21 (stereo unspecified),3.1,-5.5,80.9*,0.0,4.9,13.9,
O=[N+]([O-])c1ccccc1S(=O)(=O)N1CCN(Cc2ccncc2)CC1,0.2,-2.6,75.9*,-0.2,9.8,14.8,
CCC(=O)NC(=S)Nc1ccc(C(C)C)cc1,-0.4,-76.9,-0.5,-0.1,.,.,
NC(=O)NC(c1ccccc1)c1cccc(Cl)c1 (stereo unspecified),-0.2,1.3,16.6,0.8,.,.,
